In PubChem BioAssay (NCI):
This is part of a sample that, as a whole, favours compounds with a hit. Of some 79,000 tested, about 15% had one in any assay. Rule as the data show it: active = growth inhibition above about 70%; inactive = the rest.

Legend:
[1] = NCI Yeast Anticancer Drug Screen. Data for the rad50 strain (AID 155);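 also: 0% = growth of vehicle-only cultures of the same strain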; conditions: S. cerevisiae rad50 strain growth inhibition; at 50.0 µM; active compounds read high
Summary of the method: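 Genetically altered yeast (DNA repair pathway); compound treatment; growth inhibition vs vehicle ctrl.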

[2] = NCI Yeast Anticancer Drug Screen. Data for the mec2-1 strain (AID 157); conditions: S. cerevisiae mec2-1 strain, at 50.0 µM, active compounds read high
Summary of the method: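 Strain: mec2-1 (DNA repair/cell cycle alteration). Compound exposure, then growth measured; inhibition expressed relative to vehicle.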

[3] = NCI Yeast Anticancer Drug Screen. Data for the mlh1 rad18 strain (AID 175); conditions: S. cerevisiae mlh1 rad18 strain growth inhibition; at 50.0 µM; active compounds read high
Summary of the method: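 Read-out is yeast growth inhibition, calculated against vehicle-only controls. The compound was applied to a strain engineered with DNA damage repair alterations.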

Measured: growth inhibition

Cc1ccc2oc(C)[n+](CCC(=O)O)c2c1
inactive: [1] 15.7% | [2] 6.45% | [3] 42%

O=C(O)c1cc(N=Nc2ccccc2)ccc1O
inactive: [1] -19.1% | [2] -12.7% | [3] -23.8%

Cc1ccc(NCN2C(=O)c3ccccc3C2=O)cc1Cl
inactive: [1] 20.1% | [2] -5.55% | [3] 28.3%

COc1ccc(C2NC(=O)c3ccccc3N2)c(OC)c1OC (stereo unspecified)
inactive: [1] -8.55% | [2] -20.5% | [3] -16.4%

CCCOC(=O)C(=O)C(C#N)c1ccccc1 (stereo unspecified)
inactive: [1] 21.1% | [2] -0.35% | [3] 16.9%

CN(C)/C=C/C(=O)c1ccccc1[N+](=O)[O-]
inactive: [1] 16.7% | [2] -11.4% | [3] 12.2%

O=C(CCc1ccc(O)cc1)N/N=C/c1cc(Br)ccc1O
inactive: [1] -29.6% | [2] -38.4% | [3] -20.6%

CCn1c(C)[n+](CC)c2ccc(C(F)(F)F)cc21
inactive: [1] -6.4% | [2] -10.7% | [3] 14.9%

CC[n+]1c(C)n(Cc2ccc(C(=O)O)cc2)c2cc(F)ccc21
inactive: [1] -10.8% | [2] -14.7% | [3] 27.9%

O=C(N/N=C/c1ccc2c(c1)CCC2)c1cccc([N+](=O)[O-])c1
inactive: [1] -17.9% | [2] -30.9% | [3] -15.8%

C[Si](C)(CCl)N[Si](C)(C)CCl
inactive: [1] -23.6% | [2] -33.9% | [3] -6.1%

CCCCCCCCCCCCOc1ccccc1C=O
inactive: [1] 1.5% | [2] -29.8% | [3] -17.4%

COc1cc(-c2cc(=O)c3c(O)cc(C)cc3o2)cc(OC)c1OC
inactive: [1] -0.85% | [2] -9.8% | [3] -17.8%

CCC(=O)N/N=C/C=N/NC(=O)c1ccncc1
inactive: [1] -30.7% | [2] -31.8% | [3] -7.25%

CC(C)CC(Br)C(=O)NC(CC(C)C)C(=O)O (stereo unspecified)
inactive: [1] -26.2% | [2] -27.9% | [3] -23.2%

O=C(O)COC1CC(=O)N2c3ccccc3C34CCN5C(=O)C(=O)C(CC53)C1C24 (stereo unspecified)
inactive: [1] -1.7% | [2] -24.9% | [3] -9.5%

CC(C)Oc1ccc(C(=O)NS(=O)(=O)c2ccc(N)cc2)cc1
inactive: [1] -25% | [2] -32.5% | [3] -8.4%

Cc1cc(C)cc(NC(=O)c2ccccc2N)c1
inactive: [1] -5.15% | [2] -27.9% | [3] -4.6%

O=C1NC(C2CC3C=CC2C3)Nc2ccccc21 (stereo unspecified)
inactive: [1] 6.75% | [2] 0.8% | [3] 2.7%

O=C1NC(=O)C(c2ccccc2)(C2CCC2)N1 (stereo unspecified)
inactive: [1] -6.95% | [2] -33.1% | [3] -13.3%

COc1ccc(NCc2ccc(C)cc2)cc1
inactive: [1] -2.55% | [2] -17.1% | [3] 3.45%

O=C1OC(c2ccc(Cl)cc2)=N/C1=C\c1ccccc1
inactive: [1] -4.85% | [2] -5.5% | [3] -6.65%

c1coc(-c2nc(N=C3N=c4ccccc4=N3)[nH]c2-c2ccco2)c1
inactive: [1] 16.6% | [2] 18.9% | [3] 4%

Cc1ccc(Cl)cc1NCN1C(=O)c2ccccc2C1=O
inactive: [1] 1.35% | [2] -2.4% | [3] 11.1%

C[Si]1(C)N[Si](C)(C)N[Si](C)(C)N1
inactive: [1] 13.2% | [2] -19.6% | [3] 2.3%

CCCN1CCc2cc(OC)c(OC)cc2C1Cc1ccc(OC)c(OC)c1 (stereo unspecified)
inactive: [1] -13.8% | [2] -0.2% | [3] -5.7%

O=C(/C=C/C=C/c1ccccc1)c1ccc(Cl)cc1
inactive: [1] -12.3% | [2] -27.4% | [3] 3.5%

C(=NCC1CCC(CN=Cc2ccco2)CC1)c1ccco1 (stereo unspecified)
inactive: [1] -21% | [2] -24.8% | [3] -12.5%

CN(C)c1ccc(C2=C([O-])C(=C3C=CC(=[N+](C)C)C=C3)C2=O)cc1
inactive: [1] -10.4% | [2] -15.2% | [3] -5.55%

Cc1ccc(N2C(=O)CC(Sc3ccccc3N)C2=O)cc1 (stereo unspecified)
inactive: [1] -8.75% | [2] -17.4% | [3] -9.3%

O=C1c2ccccc2C(=O)N1/N=C/c1cc(Br)ccc1O
inactive: [1] 22.2% | [2] -4.35% | [3] 10.4%

O=c1oc(-c2cccc([N+](=O)[O-])c2)nc2ccccc12
inactive: [1] 4.4% | [2] -10.2% | [3] 4.8%

CN(C)c1ccc(P(c2ccc(N(C)C)cc2)c2ccc(N(C)C)cc2)cc1
inactive: [1] -17.2% | [2] -15.3% | [3] -25.2%

NC(=S)N/N=C/c1cc([N+](=O)[O-])ccc1Cl
inactive: [1] 10.8% | [2] -9.75% | [3] 10.2%

O=C(OCC1OC(Oc2ccccc2CO)C(O)C(O)C1O)c1ccccc1 (stereo unspecified)
inactive: [1] -2.1% | [2] 1.45% | [3] 0.45%

CCOC(=O)NC(C)(C)CN(C(=O)OCC)c1ccccc1
inactive: [1] -31.4% | [2] -39.6% | [3] -10.7%

CCOC(=O)/C=C(\C)Nc1ccc(F)cc1
inactive: [1] -0.5% | [2] -17.6% | [3] 14.2%

O=C1NC(c2ccc3ccccc3c2)Nc2ccccc21 (stereo unspecified)
inactive: [1] -2.85% | [2] -9.2% | [3] 19.1%

CCOC(=O)C(C#N)C(C(C)=O)C(=O)OCC (stereo unspecified)
inactive: [1] 9.15% | [2] -1.45% | [3] 31.4%

CCOC(=O)NC(C)(C)CN(C(=O)OCC)C(C)(C)CO
inactive: [1] 3.5% | [2] -26.2% | [3] 8.05%

Nc1ccc2[nH]c(-c3ccccc3)cc(=O)c2c1
inactive: [1] -38% | [2] -33.8% | [3] -15.9%

COC(CN(C)CC(OC)OC)OC
inactive: [1] -8.75% | [2] -20.9% | [3] -11.8%

N#C/C(=C/c1ccccc1Cl)C(N)=O
inactive: [1] -12.2% | [2] -7.05% | [3] 6.15%

COc1cc(/C=N/n2cnnc2)cc(OC)c1OC
inactive: [1] -8.35% | [2] 5.45% | [3] -13.7%

COC(=O)C(C)CN1CC(C)OC(C)C1 (stereo unspecified)
inactive: [1] -25.2% | [2] -26.2% | [3] -13.2%

COc1cc(/C=N/N2CCCCC2)cc(OC)c1OC
inactive: [1] -19% | [2] -16.6% | [3] -21.8%

COc1cc2c(cc1O)C(Cc1ccc(OC)c(OC)c1)N(C)CC2 (stereo unspecified)
inactive: [1] 4.25% | [2] 0.85% | [3] 2.35%

Cc1cccc(-c2nc3cc(Cl)ccc3c(=O)o2)c1
inactive: [1] -10.8% | [2] -13.6% | [3] 6.6%

Nc1ccc(I)cc1Cl
inactive: [1] 15.8% | [2] 4.5% | [3] 24.4%

CC(=O)c1cccc(OCc2ccccc2)c1
inactive: [1] 6.4% | [2] 2.75% | [3] 8.4%

CC1CCN(c2ccc([N+](=O)[O-])cc2[N+](=O)[O-])CC1
inactive: [1] 42.2% | [2] 3.85% | [3] 25.6%

O=C(CC(CC(=O)c1ccccc1)c1ccco1)c1ccccc1
inactive: [1] 2.6% | [2] -17.2% | [3] -8.65%

CCOC(=O)CCc1ccc(O)c(O)c1
inactive: [1] 4.9% | [2] 1.85% | [3] 15.6%

C[n+]1ccc(/C=C\c2ccc3c(c2)OCO3)cc1
inactive: [1] -1.4% | [2] -26.9% | [3] 2.6%

C/C=C(/C)N(C(C)=O)N(C(C)=O)c1ccc([N+](=O)[O-])cc1[N+](=O)[O-]
inactive: [1] 5.75% | [2] -18.2% | [3] -3.3%

NC(=O)c1ccccc1OCC(O)CO (stereo unspecified)
inactive: [1] -7.6% | [2] -24.4% | [3] 26.1%

COc1ccc(C(C#N)N2CCCC2)cc1 (stereo unspecified)
inactive: [1] -21.9% | [2] -37.9% | [3] -9.75%

COc1ccc(/C(C#N)=C2C=C(Cl)/C(=N/O)C=C/2Cl)cc1
inactive: [1] -6.55% | [2] -7.45% | [3] -19.2%

Nc1ccccc1CCc1ccccc1N
inactive: [1] 18.2% | [2] -10.1% | [3] 12.4%

O=C1OC(c2ccccc2)=N/C1=C/c1cccs1
inactive: [1] 6.85% | [2] -23.1% | [3] -24.8%

NS(=O)(=O)c1ccc(NC(=O)/C=C/C(=O)O)cc1
inactive: [1] -11.9% | [2] -10.4% | [3] -4%

COc1ccccc1Oc1ccc(N=Cc2ccc(C)cc2)cc1
inactive: [1] -16.4% | [2] -25.3% | [3] 5.3%

COc1cccc(N2C(=O)CSC2=S)c1
inactive: [1] 32.7% | [2] 7.95% | [3] 46.8%

CC(=O)Nc1ccc(/C=C/C(=O)c2ccc(Cl)cc2)cc1
inactive: [1] 18.2% | [2] -4.65% | [3] 2.75%

CC12CC3(C)CC(C)(C1)CC(C(Cl)C(=O)O)(C2)C3 (stereo unspecified)
inactive: [1] 50.7% | [2] 22.8% | [3] 29.2%

O=c1c(=O)n(CCO)n(CCO)c(=O)n1CCO
inactive: [1] -29.7% | [2] -28.9% | [3] -18.1%

NC(=O)C(=O)N/N=C/c1ccc2c(c1)CCC2
inactive: [1] -2.45% | [2] -10.9% | [3] 8.3%
